Source: PubChem BioAssay
Most compounds without a hit are left out; they make up all but 2.7% or so of the library.
MITF TRPM1 HTS: increases MITF-driven TRPM1 promoter luciferase signal | 300,000 compounds, 0.75% hits | activation, % at 12.5 µM | SK-MEL-5 TRPM1-promoter luciferase, 24 h; % of positive control, neutral wells = 0;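 active = mean activation of at least 80% with every replicate also reaching 80%; inconclusive = mean reaches 80% but some replicate falls short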;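 also: 0% = neutral control wells and 100% = parthenolide positive control wells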
F508del corr: correctors of CFTR F508del function in bronchial epithelial cells | CFBE cells, YFP halide quenching; stimulated with forskolin plus potentiator P3; % fluorescence drop versus neutral controls | activity (quench increase), % at 7.58 µM | 350,000 compounds, 0.36% hits | AID 720511;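 active = mean added fluorescence quench of at least 8% versus neutral control, with both replicates also reaching 8%; inconclusive = only one of the mean or replicate conditions met; inactive = mean below 8% and not both replicates reaching 8%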;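 also: cells transiently co-express mutant CFTR-F508del with the halide-sensitive YFP; corrector assay measuring rescue of mutant channel to the surface after 24 h compound exposure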
GSIS activator: GLuc luminescence reporter in INS-1E cells, primary screen for activators of glucose-dependent secretion of insulin; 370,000 compounds, 0.61% hits; activation, % at 16.6 µM; INS-1E GLuc reporter insulin secretion, 2-3 h;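 active = lowest replicate activation of at least 40%, so every replicate reaches that level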;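 also: 0% = median of neutral control wells and 100% = median of IBMX positive control wells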
Wnt act: activates Wnt/beta-catenin signaling in a reporter cell assay | activator, plate reader | activation, % at 9.35 µM | 300,000 compounds, 1.2% hits; in the data active = activation above about 30%, passing the limit was not always enough; inconclusive = no clear call, values can overlap the other calls;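 also: 0% = neutral control wells and 100% = positive control wells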
Env fusion inh: blocks HIV Env-driven cell-cell fusion | HeLa-JRFL Env/CEM21 cell fusion, luciferase | inhibition, % at 12.3 µM | 360,000 compounds, 1.1% hits | AID 651610;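 active = mean replicate inhibition score of at least 50 and every replicate individually at or above 50; inconclusive = only one of the two criteria met; inactive = mean below 50 and not all replicates reaching 50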;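 also: 0% = plate neutral controls and 100% = maraviroc near 300 nM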
* = called active by the depositor; u = inconclusive; x = no result shown; [ ] = another dose, or the depositor's remark.

SMILES | MITF TRPM1 HTS | F508del corr | GSIS activator | Wnt act | Env fusion inh
CSc1cccc(CNC(=O)C2CCC(=O)N(CCc3ccccc3)C2)c1 (stereo not drawn) | x | 0 | -12 | 46* | -22
CO[C@H]1CN(C)C(=O)c2ccc(NC(=O)Nc3ccc(Cl)cc3)cc2OC[C@H](C)NC[C@@H]1C | x | 1 | -9 | x | x
CN(C)c1cccc(-c2nnc(SCCCC#N)o2)c1 | 43 | x | x | 41* | -180
CC1CCC(NC(=O)c2cc3ccccc3cc2O)CC1 (stereo not drawn) | 94* | 1 | 5 | 46* | x
CC(=O)c1ccc(N2CCN(C(=S)Nc3ccc(Oc4ccccc4)cc3)CC2)cc1 | -24 | 1 | -3 | -1 | 3
C[C@@H]1CN([C@H](C)CO)C(=O)c2cccc(NC(=O)C3CC3)c2O[C@@H]1CN(C)S(=O)(=O)c1ccc(F)cc1 | x | 2 | 37 | x | -8[16.7 µM]
Cc1ccc(COC[C@H](CC(C)C)N2CCN(C(=O)c3cccc(C(F)(F)F)c3)CCC2=O)cc1 | x | 1 | -30 | 1 | 2
COc1ccc(C(=O)NCC(=O)OCC(=O)Nc2sccc2C#N)cc1OC | -6 | 1 | 51* | -2 | -11
CN(C)C(=O)c1ccc(-c2ccccc2[C@H]2[C@@H](CO)N(C(=O)C3CCCC3)[C@H]2C#N)cc1 | x | 2 | -5 | x | x
Cn1ccc(NC(=O)c2ccc(Cl)cc2Cl)n1 | u | 1 | 7 | 35* | x
COc1ccc(Nc2n[nH]c(C)c2[N+](=O)[O-])cc1 | 79 | 3 | -7 | 35* | 5
CCC(C)NC(=O)C1CCCN(S(=O)(=O)c2ccc3c(c2)CC(C)N3C(C)=O)C1 (stereo not drawn) | -4 | -1 | -18 | -2 | 59*
O=C(C[C@H]1C[C@@H]2c3cc(NC(=O)C4CCC4)ccc3O[C@@H]2[C@@H](CO)O1)NCC(F)(F)F | x | 1 | -3 | x | 88*[16.7 µM]
COc1ccc(C(=O)c2cnc[nH]2)cc1 | x | 0 | 9 | 3 | 5
Cn1c(/C(C#N)=C(\O)c2ccc(Cl)s2)nc2ccccc21 | 18 | 1 | 6 | 30* | -22
Cc1ccc(S(=O)(=O)N2CCOCC2)cc1C(=O)Nc1nc2ccccc2[nH]1 | 18 | x | -13 | x | 0
CCCCCCN1C=CC(=C2C(=O)c3ccccc3C2=O)C=C1 | -79 | 2 | 1 | -4 | 44
CCOc1ccc(CCNC(=O)COC(=O)c2ccc(C)s2)cc1OCC | -4 | 2 | 52* | -1 | 20
Cc1ccc(-n2c(-c3ccc(Cl)cc3)c[n+]3c2CCC3)cc1 | x | 1 | -59 | 1 | -13
C[C@H]1CN([C@@H](C)CO)C(=O)c2cccc(NC(=O)Nc3ccccc3)c2O[C@H]1CN(C)Cc1ccccc1 | x | 1 | 16 | x | -13[16.7 µM]
CC(C)(C)n1nc(Cc2cccc3ccccc23)c2c(N)ncnc21 | -15 | -2 | -4 | -7 | 82*
CCN1CCc2nc(NC(=O)c3ccccc3)sc2C1 | 1 | x | x | x | -37
Cn1c(SCc2ccccc2F)nnc1-c1cnccn1 | 53 | x | 5 | 12 | -32
C[C@H](CO)N1C[C@H](C)[C@H](CN(C)C(=O)c2ccncc2)Oc2ncc(C#C[C@@H](C)O)cc2C1=O | x | 0 | 31 | x | x
C[C@@H]1CN([C@@H](C)CO)C(=O)c2cc(-c3cccnc3)cnc2O[C@H]1CN(C)C(=O)Nc1ccccc1 | x | 4 | 2 | x | x
SMILES | MITF TRPM1 HTS | F508del corr | GSIS activator | Wnt act | Env fusion inh
COc1cc(OC)c2c(-c3ccccc3)cc(C3CCCCC3)nc2c1 | 7 | 2 | 42* | 2 | 2
O=C(N[C@H]1CC[C@@H](CCNS(=O)(=O)c2ccc(Cl)cc2)O[C@@H]1CO)c1cccnc1 | x | -2 | 16 | x | -16[16.7 µM]
N/C(=N/O)c1nc(N2CCCC2)nc(N2CCCC2)n1 | -16 | -1 | 76* | -6 | -14
Cc1ccc(NCC(=O)c2ccc(C)cc2)cc1 | 84* | 2 | -24 | 15 | -30
O=C(O)c1ccc(-c2nc(-c3ccc(Cl)cc3)cs2)cc1 | 118* | -1 | -8 | -4 | -186
COc1ccc(NC(=O)N(C)C[C@H]2Oc3ccc(NC(=O)CCC(F)(F)F)cc3CC(=O)N([C@@H](C)CO)C[C@H]2C)cc1 | x | 3 | 6 | x | 16[16.7 µM]
COc1ccc(OC)c2[nH]c(C(=O)N/N=C/c3ccccc3O)cc12 | -59 | 14* | 6 | 1 | 20
NCC[C@H]1CC[C@@H](NC(=O)CCN2CCCCC2)[C@H](CO)O1 | x | 0 | -2 | x | -5[16.7 µM]
CC(C)c1ccc(NC(=S)NNC(=O)c2cccnc2)cc1 | -10 | 2 | x | 1 | 4
CCOC(=O)Cc1csc(NC(=O)Cc2ccccc2)n1 | -4 | 3 | 4 | 1 | -9
Cc1ccc(S(=O)(=O)Nc2cccc3c2O[C@@H](CN(C)C(=O)NC2CCCCC2)[C@@H](C)CN([C@H](C)CO)C3=O)cc1 | x | -4 | -13 | x | 29[16.7 µM]
C=CCOc1c(Br)cc(/C=N/Nc2ccc(C(=O)O)cc2)cc1OCC | 105* | x | x | 10 | -37
C[C@H]1CN([C@@H](C)CO)C(=O)c2cccc(NC(=O)c3cnccn3)c2O[C@@H]1CN(C)S(=O)(=O)c1ccccc1 | x | -1 | -5 | x | -2[16.7 µM]
O=C(Nc1ccc(F)cc1)N1C[C@H]2[C@@H](c3ccccc31)[C@H](CO)N2C(=O)Cc1ccccc1 | x | 2 | -8 | x | x
Cn1c(SCc2ccc(F)cc2)nnc1-c1ccccn1 | 52 | x | x | 43* | -147
C[C@H]1CN([C@@H](C)CO)C(=O)c2cc(Br)cnc2O[C@H]1CN(C)C(=O)c1ccccc1F | x | -1 | 2 | x | -16[16.7 µM]
O=C1N/C(=N\N=C\c2cccs2)SC1Cc1cccc(Cl)c1 (stereo not drawn) | -4 | x | 86* | x | -2
Cc1noc(C)c1S(=O)(=O)Nc1cccc2c1O[C@@H](CN(C)S(=O)(=O)c1cn(C)cn1)[C@@H](C)CN([C@@H](C)CO)C2=O | x | -1 | 16 | x | x
COC(=O)C1=C(C)N(Cc2ccccc2)C(=NCc2cccc(C(F)(F)F)c2)N[C@H]1c1cccc(F)c1 | -92 | 1 | 1 | -13 | -29
Cc1cccc(CS(=O)(=O)c2ncc(Cl)c(C(=O)Nc3c(C)cccc3C)n2)c1 | -18 | 4 | 80* | -2 | 34
C[C@H](CO)N1C[C@H](C)[C@H](CN(C)C(=O)Cc2cccnc2)Oc2ncc(/C=C/c3ccccc3)cc2C1=O | x | -1 | 4 | x | x
O=C(NC[C@H]1CC[C@H]2[C@H](CN2S(=O)(=O)c2ccccc2)O1)NC1CCCCC1 | x | -4 | x | x | x
